PBM binding z-score data for 39 sequences are collected here from the supplement of paper PMC6555819.

The subject of the experiment is PPARg homodimer (NR concentration 180 nM). Nature of the experiment: PBM binding z-score (relative to random genomic background probes); higher = stronger binding; sequences stand for … in GC…GCGATTGACAGCGTAGAATGAAGG
The procedure, abridged:
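Ligand-free nuclear receptor dimers were applied to custom Agilent 4×180K protein-binding microarrays whose double-stranded probes carried direct-repeat seeds, single-nucleotide variants, half-site ablations and random human genomic background sequences in 34-nt variable regions. Incubation lasted 1 h. Binding z-scores were computed against the random background probes from regression-normalized fluorescence.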
The sequence CCTGCTAGGTCATGGTTAGCTAATCTACAGTATG came in with a PBM binding z-score of 3.42.

AATACAGGGTCACTAGGCCAGTGTAGGTACGAAT yielded a PBM binding z-score of 2.55.

AGAACGAGGTCAATGAGTTGATAGCACGGGTGGC yielded a PBM binding z-score of 3.64.

Consider TCTAGCAGGCCAGAGGGTCACTCTAGAGGTACGG, for which the PBM binding z-score was determined as 0.476.

With CCTATTAGTTGACTATAAGGGCAACCGAAGCTCG, the PBM binding z-score worked out at 0.891.

Turning to ATCTCTAGGTAAAGATAGTTCAGTGCATGCAAAT, the PBM binding z-score is 0.899.

CCTCGGCGGACAACAGGAGGTCAGAGCTGCCAGA came in with a PBM binding z-score of 0.632.

As for AGAATGAGGGTAAGATCAGGGAAACAGAATACAT, the PBM binding z-score was determined as 0.587.

Sequence TCTATTTGTTGAAGGGCAACCGACGAGTCCGTTT showed a PBM binding z-score of 1.38.

In the case of CGTCCAAGGTCAATACTAGGTCAGTGAAAGCATT, the PBM binding z-score came out at 3.8.

On to GCTACTGGGGCATCAGCAGGTTACCATAACTTAA, for which the PBM binding z-score worked out at 0.599.

In the case of CCTCCAAGGTCAGCAGGTCAGTGAAAGCGACGTG, the PBM binding z-score stood at 2.56.

CCGACTGGGGCAGAAAGGTTACCATTCCATCCGG came in with a PBM binding z-score of 0.284.

In the case of CCTACTTGGTCAAGGTCACACACGCTATAGGTAC, the PBM binding z-score came out at 3.34.

The sequence CCTGCTAGGTGAATGGTCAGCTAAAGCAGCTCGC had a PBM binding z-score of -0.377.

As to TCTTGTAGATCAAAAGTTAAGAAAGCCGAAGCCT, the PBM binding z-score was -0.327.

CCTTACGGGTCACGCCAGGTTATAGCATCGGAGT gave a PBM binding z-score of 2.19.

As for GCGACTGGGGCAAAGCAGGTTAACATAAGGTTGG, the PBM binding z-score is 0.353.

GCGACTGCGGCAAAGCAGGTTACCATAAGGTTGG registered a PBM binding z-score of -0.726.

In turn, TAGCCTAGGTCAGATCGGGCCAATATACGCTATA showed a PBM binding z-score of 0.782.

Sequence AGAACGAGGGCACGTTGAGTTGATAGCAGAGTAG showed a PBM binding z-score of 0.701.

The sequence ACAAGCAGGCCAAGTTTGGGTCACTCAAACAAAG gave a PBM binding z-score of -0.0252.

Take ATCTCTAGGTAACAAGTTCAGTGAAAGAGAGGAC: the PBM binding z-score worked out at 1.58.

Sequence ACTTACGGGTCATCGAGGTTATAGCACGCGTATA showed a PBM binding z-score of 2.09.

In turn, CCGACTGGGGCAGAAAGGCTACCATACCATCCGG gave a PBM binding z-score of -0.0679.

As to ACTTGCAGGCCAAGTTTGGGTCACTCAAACAAAG, the PBM binding z-score stood at 0.632.

Consider AGAACGAGGGCAATGAGTTGTTAGCACGGGTGGC, for which the PBM binding z-score is -0.355.

Sequence CCTTACGGGTCAAGGTTATAGGACGGGTGGTACG gave a PBM binding z-score of 2.15.

CCTTACAGGTCACTCCAGGTTATAGCATCGGAGT displayed a PBM binding z-score of 2.41.

TCTACTAGGTCAGTTGGTCAGCTAACGAGCTGCC: the PBM binding z-score came to 1.78.

TAGCCTAGGTGAGATCGGGCCAGTATACGCTATA showed a PBM binding z-score of -0.915.

Consider TGTCAAAGTTCAAAGGTAACGGAAGTATCCACAC, for which the PBM binding z-score came out at 3.69.

Consider TCATAAAGGTAAAGGTGAAAGTCGAACGATATGA, for which the PBM binding z-score was 1.69.

Consider ACCGAAAGGTCGAGGTGAGTATAGAGAAAGGGAA, for which the PBM binding z-score is 1.13.

GATACAGGCTCAAGGCCAGAGTACGCGTATTGAT returned a PBM binding z-score of -1.02.

Consider TCTTGTAGATCAAGCAGGTTAAGACAGCCTGAGT, for which the PBM binding z-score is -0.449.

TCGAGTAGGTTACCAATGGAGCATTCAGCTTTCT gave a PBM binding z-score of -0.556.

TTACCAAGGTGCGCTGAGGTCGTTGATCCAACTC had a PBM binding z-score of -0.175.

Turning to TAGCCGAGGTCAGATCGGGCCAGTATACGCTATA, the PBM binding z-score was 1.19.
